Source: PubChem BioAssay (several laboratories)
Compounds with a hit are over-represented: about 4.6% of the library has one in this group of screens.
KKLEB cytotox – CF airway cell cytotoxicity counter-screen | activity change (cytotoxicity), % at 5 µM | hit rate 0.36% among 360,000 | KKLEB CF airway cells viability, ATPlite luminescence, overnight; active compounds read low; cells stimulated with P. aeruginosa culture filtrate;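 active means corrected activity change at or below -50% at 5 µM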
ABHD5 PLIN5 PPI – inhibitors of human ABHD5-perilipin-5 interaction. AID 602281. Split G. princeps luciferase complementation, luminescence, 4 h. Q00G26+Q8WTS1. hit rate 0.78% among 360,000. inhibition, % at 4 µM;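 active means inhibition above the mean inhibition across every tested compound plus 3 SD, cut at about 22% in these data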;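 further: 0% = DMSO only wells and the 100% control is not disclosed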
HIF-2a block – HIF-2a inhibition; inhibition, % at 18.8 µM; hit rate 0.72% among 360,000; AID 624352; 786-0 RCC cells HIF-2a reporter, luciferase luminescence, overnight;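 active means inhibition of the luminescence signal of 40% or more relative to plate controls, in a single-dose primary screen at 18.75 µM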
CF NFkB inh – cystic fibrosis NF-kB activation inhibition; hit rate 0.86% among 360,000; inhibition, % at 5 µM; KKLEB NF-kB-GFP reporter, PAF-induced, GFP fluorescence overnight;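 active means at least 50% inhibition at 5 µM, scaled per plate between neutral and stimulator controls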;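 further: PAF is a Pseudomonas aeruginosa culture filtrate used as stimulus; plate controls were PAF-stimulated DMSO wells for no effect and unstimulated DMSO wells for full effect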
Mdm2-MdmX inh – disrupts the human Mdm2-MdmX interaction; inhibition, % at 8 µM; hit rate 3% among 330,000; AID 485346; SaOS-2 split-luciferase Mdm2/MdmX complementation, luminescence;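 active means inhibition of at least 50% at 8 µM in the primary screen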
Target sequence (O15151 whole entry, looked up): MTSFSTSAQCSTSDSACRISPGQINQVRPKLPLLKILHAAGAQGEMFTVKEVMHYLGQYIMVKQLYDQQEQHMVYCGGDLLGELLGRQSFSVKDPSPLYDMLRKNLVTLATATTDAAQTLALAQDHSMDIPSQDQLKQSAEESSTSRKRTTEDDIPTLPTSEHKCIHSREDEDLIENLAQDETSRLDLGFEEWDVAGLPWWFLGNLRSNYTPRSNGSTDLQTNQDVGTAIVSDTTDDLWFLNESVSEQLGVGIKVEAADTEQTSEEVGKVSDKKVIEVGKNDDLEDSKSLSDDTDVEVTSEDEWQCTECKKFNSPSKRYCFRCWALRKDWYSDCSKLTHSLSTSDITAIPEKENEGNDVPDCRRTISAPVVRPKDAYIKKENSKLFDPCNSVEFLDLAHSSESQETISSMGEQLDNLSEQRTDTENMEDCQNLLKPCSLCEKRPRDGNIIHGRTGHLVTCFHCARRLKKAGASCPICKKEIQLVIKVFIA
Target sequence (Q00987 whole entry, looked up): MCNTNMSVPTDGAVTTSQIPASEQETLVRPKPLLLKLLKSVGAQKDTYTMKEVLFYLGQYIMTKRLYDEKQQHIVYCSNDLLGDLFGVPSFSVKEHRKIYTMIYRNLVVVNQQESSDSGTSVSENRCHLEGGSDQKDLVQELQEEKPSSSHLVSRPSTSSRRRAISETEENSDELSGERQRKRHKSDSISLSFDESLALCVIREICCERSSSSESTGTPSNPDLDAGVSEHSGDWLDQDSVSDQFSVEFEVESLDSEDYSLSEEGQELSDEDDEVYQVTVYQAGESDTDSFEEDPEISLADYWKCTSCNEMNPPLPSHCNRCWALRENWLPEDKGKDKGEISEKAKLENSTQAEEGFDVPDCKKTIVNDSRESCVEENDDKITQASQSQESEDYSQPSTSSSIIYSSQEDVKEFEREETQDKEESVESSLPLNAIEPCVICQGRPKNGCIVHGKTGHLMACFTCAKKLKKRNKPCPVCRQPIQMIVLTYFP
Peg3 promoter – reduces Peg3 promoter-driven luciferase expression in HeLa; hit rate 1.7% among 360,000; HeLa PEG-Prom luciferase reporter, luminescence, overnight; inhibition, % at 20 µM;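 active means inhibition of at least 50% at 20 µM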
* hit, by the source's call; · = no result given; ! = repeats disagree.

SMILES | KKLEB cytotox | ABHD5 PLIN5 PPI | HIF-2a block | CF NFkB inh | Mdm2-MdmX inh | Peg3 promoter
COc1ccc([C@@H]2CC(=O)[C@@H]3CN(S(=O)(=O)c4ccc(Cl)cc4)[C@H](c4ccc(C)cc4)C[C@@H]3N2S(=O)(=O)c2ccccc2)cc1 | -3 | 6 | 19 | 15 | · | 14
CCCCOc1cccc(-c2cc(C(=O)NNC(=S)NCC)c3ccccc3n2)c1 | -10 | -7 | -127 | -19 | 45 | -88
Cc1ccc(NC(=O)CC2SC3=NCCN3C2=O)cc1 (stereo not drawn) | 0 | 23* | 11 | -4 | 0 | 21
Cc1ccccc1-n1c(=O)cc(N2CC(C)OC(C)C2)[nH]c1=O (stereo not drawn) | 4 | 23* | -11 | 12 | -8 | -1
CCN1C(=O)CCN(C2CCCC2)c2nc(Nc3ccc(C(=O)NC4CCN(C)CC4)cc3OC)ncc21 | -16 | 6 | -35 | -156 | · | 66*
CCOc1ccc(Cn2c(=O)sc3ccccc32)cc1OC | -18 | -2 | 8 | 8 | 12 | 5
CCCCNC(=O)C1=C(N)C(C(=O)Nc2ccc(C)c(S(=O)(=O)N3CCCCC3)c2)SC1=Nc1ccc(C)cc1C (stereo not drawn) | 7 | 24* | 12 | -5 | 8 | 34
CC1=C(C(=O)Nc2ccccc2)C(c2ccc(C)cc2)N=C(Nc2nc3ccccc3o2)N1 (stereo not drawn) | -17 | -11 | 2 | 1 | 40 | 77*
CCCOc1ccc(-c2c(C(=O)N/N=C/c3cccs3)nnn2-c2nonc2N)cc1 | 13 | -4 | -5 | -12 | -11 | 6
COc1ccc(C(=O)N[C@H](C(=O)NCc2cccs2)C(C)C)cc1 | 6 | -1 | 7 | -7 | -5 | 2
COc1ccccc1NC(=O)Nc1nc(C(N)C2CCCCC2)cs1 (stereo not drawn) | -14 | 3 | 3 | 7 | · | 82*
COc1ccc(C(=O)N2CCC(C)(C(=O)O)C2)cc1OC (stereo not drawn) | 0 | 7 | 2 | 6 | · | -13
CCn1cc(C(=O)NC(C)C)c(=O)c2cc(F)c(N3CCN(C(=O)c4ccco4)CC3)cc21 | 2 | 2 | 16 | 4 | 13 | 43
NC(Cc1ccc(C(F)(F)F)cc1)c1csc(Nc2ccc(C(=O)c3ccccc3)cc2)n1 (stereo not drawn) | -11 | -7 | -15 | -6 | · | 97*
Cc1[nH]c(SCC(=O)c2c(N)n(C)c(=O)n(C)c2=O)nc1Cc1ccccc1 | 0 | -4 | -4 | 17 | -39 | 0
O=C(Nc1cccc(NC(=O)c2ccc([N+](=O)[O-])o2)c1)c1ccco1 | -8 | 6 | -13 | 43 | 20 | 57*
COC(=O)CSc1nc(N)c2c3c(sc2n1)C(c1ccccc1)SC(c1ccccc1)C3 (stereo not drawn) | 14 | 3 | 88* | -44 | 35 | 47
Cc1nonc1OCCNc1ccc([N+](=O)[O-])cc1[N+](=O)[O-] | 0 | 5 | 4 | 0 | · | 65*
Cc1cc(N2CCC(C)CC2)nc(-c2ccccc2O)n1 | 5 | -13 | 2 | 2 | 13 | 11
Cc1cccc(NC(=O)CSc2cc(C(=O)c3nccn3C)c3ccccc3n2)c1 | -54* | -4 | -11 | 40 | -9 | 19
Cn1c(Oc2ccc(F)cc2)c(C=O)c2ccccc21 | -15 | 1 | 22 | 34 | 40 | 9
Cc1cc(OCCOCCNCc2ccccc2)ccc1C(C)C | -2 | -4 | 21 | 8 | 10 | -25
O=C(/C=C/c1cccnc1)c1ccc(NC(=O)c2cccc(Br)c2)cc1 | -4 | 50* | -92 | -7 | 8 | 24
CCC(C)[C@@H](NC(=O)OC(C)(C)C)c1nnc(S(=O)(=O)Cc2cccc(C)c2)o1 (stereo partly drawn) | -7 | 73* | 40 | 82* | · | 108*
CCOc1cc(C=NN=C2c3ccccc3-c3ccccc32)ccc1O | 6 | -7 | -70 | 1 | · | -45
SMILES | KKLEB cytotox | ABHD5 PLIN5 PPI | HIF-2a block | CF NFkB inh | Mdm2-MdmX inh | Peg3 promoter
Cc1onc(-c2ccccc2Cl)c1C(=O)OCC(=O)c1ccc[nH]1 | -15 | -6 | -7 | 31 | -1 | 18
O=C(N1CCOCC1)N1CCN(S(=O)(=O)c2cccc([N+](=O)[O-])c2)CC1 | 12 | 5 | 4 | -22 | -20 | -11
CC(C)NC(=O)c1cc(C2CCCCN2C(=O)c2ccccc2)on1 (stereo not drawn) | -7 | 4 | 6 | -2 | · | 4
CC(C)(C)c1ccc(C(=O)NN2C(=O)CSC2=S)cc1 | -8 | -11 | -34 | 14 | 19 | -44
OC(c1cccc(Cl)c1)c1ncc(-c2ccc(Oc3ccccc3)cc2)[nH]1 (stereo not drawn) | -10 | -22 | -33 | 17 | · | 54*
CC(=O)[C@H]1CC[C@H]2[C@@H]3C[C@H](C)C4=CC(=O)CC[C@]4(C)[C@H]3[C@@H](O)C[C@]12C | 20 | 5 | 17 | 57* | 17 | -7
COc1ccc(-c2csc3nc(C(C)(C)C)oc(=O)c23)cc1OC | -5 | 2 | 12 | -13 | 13 | 18
CCOc1ccc(C(=O)C(CCC(CN(C)C)C(=O)c2ccc(OCC)cc2)CN(C)C)cc1 (stereo not drawn) | -100* | 49* | 93* | 96* | · | 106*
O=C1Nc2cc(C(=O)NCCCN3CCCC3)ccc2S/C1=C/c1cccc(Cl)c1 | 0 | -6 | -8 | 22 | · | 99*
CC1(C(=O)NS(=O)(=O)c2ccccc2Cl)CCN1C(=O)CC1CCCC1 (stereo not drawn) | -9 | 1 | 11 | 10 | · | 10
O=C(Nc1ccc(Cl)c(S(=O)(=O)N2CCOCC2)c1)c1cc2ccccc2oc1=O | -3 | 4 | -154 | 8 | -3 | 95*
O=S(=O)(c1cccs1)N1CCCCC1 | 4 | -8 | 6 | 9 | · | 0
CN(CC(=O)NC1CCCCC1)S(=O)(=O)c1ccc(Cl)cc1 | -2 | 3 | 3 | 4 | 16 | 91*
NC(CCc1ccccc1)c1csc(Nc2ccc(C(=O)c3ccccc3)cc2)n1 (stereo not drawn) | -11 | 11 | -10 | 25 | · | 88*
NC(c1csc(NC(=O)Nc2ccccc2Cl)n1)C1CCCCC1 (stereo not drawn) | -13 | -1 | -18 | 14 | · | 95*
COC(=O)c1c(NC(=O)C(Cl)Cl)sc2c1C(C(=O)OC)CC2 (stereo not drawn) | 1 | 9 | 19 | -6 | 38 | 81*
CN(Cc1ccc(Cl)cc1Cl)C(=O)Cc1ccc(S(=O)(=O)N2CCOCC2)s1 | 0 | 5 | 13 | -12 | · | 23
O=C(NCC1CCCC(CNC(=O)Nc2ccc(Cl)cn2)C1)Nc1ccc(Cl)cn1 (stereo not drawn) | 6 | 2 | -19 | -2 | 27 | 4
Cc1cc(C)cc(-n2c3nc4ccccc4nc3c3c(=O)n(Cc4ccco4)cnc32)c1 | 7 | 60* | 30 | -7 | 19 | 23
COCCNc1nc2cc(-c3cccc(C(F)(F)F)c3)sc2c(=O)n1C | -1 | 5 | -8 | 2 | · | 4
COc1ccc(-c2oc3c(c2-c2cnc(OC)nc2)C(O)CC3)cc1 (stereo not drawn) | · | 9 | -7 | · | · | ·
O=C(c1cc(-c2ccco2)nn1-c1cccc(Cl)c1)N1CCCCC1 | -11 | 48* | 1 | 16 | 1 | 18
O=C(O)CCC(=O)Nc1cccc(-c2csc(-c3ccccc3)n2)c1 | 5 | 3 | 83* | 14 | -9 | -1
